# Screening data deposited in PubChem BioAssay by National Center for Advancing Translational Sciences (NCATS).
# AmpC no deterg – inhibitors of E. coli AmpC beta-lactamase without detergent; AmpC nitrocefin hydrolysis, absorbance 480 nm, 0.0001% Triton; 0.52% of 330,000 active; Potency, µM (doses to about 57.1 µM), without a hit: at the highest dose activity change, negative = inhibition, actives largely listed as inhibitors; AID 485341;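 note: potency is the fitted concentration of half-maximal effect; plate controls were no compound for no effect and no enzyme for full effect; nearly all actives have a fitted effect of over 20% in size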
# Target sequence (P00811 whole entry, looked up): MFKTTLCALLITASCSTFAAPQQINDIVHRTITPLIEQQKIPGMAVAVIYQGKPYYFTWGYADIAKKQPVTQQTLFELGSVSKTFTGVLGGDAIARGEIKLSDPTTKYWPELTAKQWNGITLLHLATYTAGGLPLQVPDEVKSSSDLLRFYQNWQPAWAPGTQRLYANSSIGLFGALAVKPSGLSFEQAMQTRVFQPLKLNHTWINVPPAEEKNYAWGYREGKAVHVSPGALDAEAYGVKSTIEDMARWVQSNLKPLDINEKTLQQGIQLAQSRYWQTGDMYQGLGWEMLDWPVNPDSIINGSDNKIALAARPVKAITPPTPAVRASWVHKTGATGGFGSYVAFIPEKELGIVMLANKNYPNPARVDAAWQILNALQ
#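 AmpC (5.3 nM in the dispensed reagent) in 20 mM phosphate pH 7.0 with 0.01% (detergent screen) or 0.0001% Triton X-100 was preincubated with compounds for 15 min at room temperature. Nitrocefin was then added from an 800 uM solution, and hydrolysis was followed at 480 nm.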
# AmpC inh detg – inhibitors of E. coli AmpC beta-lactamase with detergent | Potency, µM (top dose mostly 114 µM), for the others: at the top dose activity change, negative = inhibition, actives largely listed as inhibitors | AmpC hydrolysis of nitrocefin, absorbance 480 nm, 0.01% Triton | P00811 | 0.041% of 370,000 active;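 note: potency is the fitted concentration of half-maximal effect; 0% = no-compound wells and -100% = no-enzyme wells; nearly all actives have a fitted effect of over 25% in size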
#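 20 mM phosphate pH 7.0 + 0.01% (detergent screen) or 0.0001% Triton X-100; 5.3 nM AmpC reagent; cpd preinc 15 min RT; nitrocefin (800 uM stock) to start; A480 q20 s × 4 min; Activity was normalised to no-enzyme and no-compound control wells.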
# SARS PLpro yeast-1 – inhibitors of SARS-CoV papain-like protease in yeast | AID 485353 | 0.19% of 330,000 active | S. cerevisiae expressing SARS-CoV PLpro, growth rescue | Potency, µM (doses to about 32.9 µM), for inactives: top-dose activity, positive = growth rescue, actives largely listed as activators; calls by dose curve; note: potency is the fitted concentration of half-maximal effect; 0% is about no effect; nearly all actives have a fitted effect of over 55% in size
# NS1 function inh – blocks influenza NS1 protein function; AID 2326; 0.4% of 270,000 active; Potency, µM (titrated, usually from 46.1 µM), for the others: at the highest dose activity, positive = more growth; calls by dose curve; note: potency is the fitted concentration of half-maximal effect; actives are rising curves; nearly all actives have a fitted effect of over 50% in size
#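 OD600 was taken as the measure of yeast growth restored by compound in an NS1-expressing S. cerevisiae strain. Cells had been washed out of glucose medium and diluted 1:100 into galactose -URA medium, pH 6.0.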
# FBPA Giardia inh – inhibitors of Giardia lamblia fructose-1,6-bisphosphate aldolase | A8B2U2 | purified Giardia FBPA | Potency, µM (series often up to 59.6 µM), for inactives: at the highest dose activity, negative = inhibition, hits mostly inhibitors | 0.71% of 290,000 active; note: potency is the fitted concentration of half-maximal effect; % is set by controls: 0 for no effect and ±100 for the full control effect; nearly all actives have a fitted effect of over 55% in size
# Target sequence (A8B2U2 whole entry, looked up): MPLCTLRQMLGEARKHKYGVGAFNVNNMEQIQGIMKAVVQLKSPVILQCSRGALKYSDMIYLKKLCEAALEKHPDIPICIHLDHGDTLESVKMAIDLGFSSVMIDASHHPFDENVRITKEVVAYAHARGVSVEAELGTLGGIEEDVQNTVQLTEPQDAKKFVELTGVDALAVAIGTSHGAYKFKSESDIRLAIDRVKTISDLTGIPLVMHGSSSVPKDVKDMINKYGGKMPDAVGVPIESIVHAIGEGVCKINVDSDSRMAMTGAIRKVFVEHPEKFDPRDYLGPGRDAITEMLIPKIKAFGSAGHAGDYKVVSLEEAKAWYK
#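 40 nM FBPA preincubated 10 min at RT with compound (up to 57.5 uM final), then substrate plus GAPDH/TPI/NAD/arsenate coupling and diaphorase/resazurin added. Fluorescence read after 20 min at RT, 525/598 nm.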
# SARS PLpro yeast-2 – Inhibits SARS-CoV PLP in yeast, hit validation; shares compounds with SARS PLpro yeast-1; yeast expressing SARS-CoV PLpro, growth phenotype rescue; calls only; 19% of 1,000 active; call rule not given here
# An asterisk follows results filed as active; i = inactive; ? = inconclusive; . = not tested or not shown; + = active, no number; [ ] = dose if it differs, or a comment. The list is not random: actives were taken first. Their share in the collection is about 1.4%. Unless noted, calls come from the whole dose curve; as a rule, active = well fitted curve in the direction sought with a large enough effect; inconclusive = small, poorly fitted or top-dose-only effect, or another doubt; inactive = no such curve, though single readings can be large; an effect the other way counts as inactive or inconclusive.
SMILES,AmpC no deterg,AmpC inh detg,SARS PLpro yeast-1,NS1 function inh,FBPA Giardia inh,SARS PLpro yeast-2
CCOc1ccc2[nH]c(=O)c(CN(CC3COCCO3)C(=O)c3ccco3)cc2c1 (stereo not given),-33%,-6%,8%,0%,4%,.
COC(=O)c1ccccc1NC(=O)Cn1nc2n(C)c3ccccc3n2c(=O)c1=O,-11%,?,-8%,-3%,1%,.
O=C(O)COc1ccccc1C(Nc1ccccn1)c1cc(Cl)c2cccnc2c1O (stereo not given),-30%,-11%,5µM*,26%,?,i
S=c1[nH]nc(-c2ccco2)n1/N=C/c1ccccn1,-3%[2.29 µM],-5%,11%,4%,?,.
CC1Cc2ccccc2N1c1nc(C2CC2)nc2c1nnn2Cc1ccccc1 (stereo not given),-28%,-9%,?,-7%,-1%,+
COc1cccc(/C=N/NC(=O)c2ccc(=O)n(C)c2)c1OC,-9%,7%,17%,3%,0%,.
Cc1c(N/N=C(\C#N)C(=O)c2ccccc2)c(=O)n(-c2ccccc2)n1C,-15%,-13%,?,8%,?,i
Cc1ccc(C(NC(=O)C(C)C)c2cc([N+](=O)[O-])c3cccnc3c2O)cc1 (stereo not given),-40%,-6%,?,4%,?,?
O=c1c(N2CCOCC2)nsnc1N1CCOCC1,-1%,-14%,?,4%,?,i
Cc1cccc(C(=O)N2CCc3cc(CNC(=O)c4ccc(Br)o4)ccc32)c1,.,11%,.,.,.,.
Cc1nc(N=Nc2cc(S(=O)(=O)O)c3cc([N+](=O)[O-])cc(S(=O)(=O)O)c3c2)c(COP(=O)(O)O)c(C=O)c1O,.,.,.,-6%,18%,.
Cc1ccc(S(=O)(=O)N(C)C[C@@H]2Oc3ccc(NC(=O)Nc4cccc5ccccc45)cc3C(=O)N([C@H](C)CO)C[C@H]2C)cc1,54%,.,5µM*,.,.,i
Cc1ccc(N2C(=O)N(CC(=O)Nc3ccc([N+](=O)[O-])cc3)C(=O)C2C)cc1 (stereo not given),-33%,-1%,0%,-1%,.,.
Cc1ccc(N=Nc2ccc(O)c3ncccc23)cc1,-9%,-2%,4µM*,-14%,-20%,i
Oc1c(C(Nc2nccs2)c2ccc(C(F)(F)F)cc2)ccc2cccnc12 (stereo not given),-56%,-5%,-26%,.,?,.
COC(=O)N/N=C/c1cc(C)n(-c2ccc(F)cc2)c1C,-12%,2%,1%,.,-8%,.
COc1cccc(NC(=S)NCCC(c2ccccc2)c2ccccc2)c1,-30%,4%,27%,11%,4%,.
CCC(=O)c1ccc(N2CCN(C(=O)c3cc([N+](=O)[O-])ccc3N3CCN(C)CC3)CC2)c(F)c1,50%,3%,?,5%,1%,+
Cc1ccc(C)c(N2CC(=O)N(c3cc(C)ccc3C)CC2=O)c1,-9%,?,?,2%,0%,i
COc1cccc(NC(=O)NNS(=O)(=O)c2ccc(OC)cc2OC)c1,-10%,?,3%,8%,4%,.
COc1ccc(C2CC(=O)N3CN(C4CCCCC4)CSC3=C2C#N)c(OC)c1 (stereo not given),.,-2%,.,.,.,.
CC(C)(C)c1ccc(C(=O)N/C(N)=N/c2nc3ccccc3o2)cc1,-14%,4%,?,?,8%,i
CCOc1ccc(CNC(=S)NCc2ccc(OCC)cc2)cc1,-9%,-1%,13µM*,10%,5%,+
COc1ccc(C(CC(=O)O)NC(=O)c2ccco2)cc1 (stereo not given),-15%,-1%,9%,2%,-7%,.
COc1ccc(C2C=C(C34CC5CC(CC(C5)C3)C4)NC(=S)N2)cc1OC (stereo not given),-34%,-14%,14µM*,19%,4%,+
SMILES,AmpC no deterg,AmpC inh detg,SARS PLpro yeast-1,NS1 function inh,FBPA Giardia inh,SARS PLpro yeast-2
O=C(COC(=O)c1cnc(Cl)c(Cl)c1)Nc1ccc(S(=O)(=O)N2CCCC2)cc1,-50%,-3%,?,6%,1%,i
O=c1c2ccccc2ncn1CCCSc1ccccc1,-5%,-1%,?,-44%,3%,i
CCN(CC)c1ccc(/C=N/Nc2ccc(C)cc2)c(O)c1,-40%,2%,?,13%,?,.
C/C(CC(=O)Nc1ccc(N(C)C)cc1)=N\NC(=O)Cc1csc(N)n1,-36%,-2%,18µM*,?,?,i
CCNC(=S)N/N=C/c1cccs1,-15%,1%,?,2%,5%,+
CC(=O)NC(C)c1cc(Cl)c2cccnc2c1O (stereo not given),-12%,-2%,?,.,.,i
CCOC(=O)N/N=C/c1ccc(N(CC)CC)cc1O,-21%,-3%,-21%,-23%,-3%,.
N#Cc1ccc(S(=O)(=O)NCC(=O)OCC(=O)N2CCCC2=O)cc1,-16%,-18%,-5%,.,.,.
COc1ccc(CNC(=S)NCc2ccc(OC)cc2)cc1,-20%,0%,0%,2%,-7%,.
COc1ccccc1OCCNC1CCCC1,5%,-5%,23%,-1%,13%,.
O=C(CNC(=O)c1cccc(Br)c1)N/N=C/c1cc(Br)cc(Br)c1O,11µM*,5%,3.5µM*,.,19%,+
Cc1ccc(S(=O)(=O)NC(C(=O)Oc2ccc3c(C)c(Cl)c(=O)oc3c2)c2ccccc2)cc1 (stereo not given),-38%,8%,10%,-4%,-4%,.
COc1cccc(OCCSc2nc(N)cc(N)n2)c1,-20%,1%,.,-105%,-5%,i
COc1cc([N+](=O)[O-])cc(/C=N/NC(=O)c2ccc(C)nc2)c1O,-5%,-3%,8.9µM*,11%,?,?
O=C(Nc1cc(-c2ccccc2)nn1C1CCCCC1)c1ccc(Cl)cc1,-22%,.,?,.,.,i
Cc1cccnc1NC(=O)CNC(=O)C12CC3CC(CC(Cl)(C3)C1)C2,-9%,4%,2%,.,.,.
CCOC(=O)c1ccc(NC(=O)C2CCN(C(=O)c3ccc(OC)c(OC)c3)CC2)cc1,60%,0%,?,0%,2%,i
Cc1ccc(NC(=O)/C=C/c2ccc3c(c2)OCO3)nc1,-16%,-3%,?,8%,-4%,i
Cc1ccc(NC(=O)CN(C)S(=O)(=O)c2cccs2)cc1C,-17%,-2%,?,12%,-5%,i
CCCC(=O)Nc1ccc(S(=O)(=O)N2CCCC2)cc1,-23%,-1%,1%,0%,6%,.
CCCCC(=O)Nc1cc(-c2nc3ncccc3o2)ccc1C,-13%,-1%,0%,4%,2%,.
